Data as given in the supplement of paper PMC11172423.
Unmarked numbers belong to inactive results.

The molecules below were run on Madurella mycetomatis MM55 (assay: growth relative to untreated control; higher = less inhibition, active = 20 or less). Conditions: 25 µM.
Protocol: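 Hyphal fragments of M. mycetomatis MM55 or F. senegalensis CBS197.79 in RPMI 1640/MOPS were exposed to each MMV COVID Box or Global Health Priority Box compound at 100 or 25 µM for 7 days at 37 °C. Viability was read with MTS (490 nm, M. mycetomatis) or resazurin (600 nm, F. senegalensis), background-corrected with a medium-only control and expressed as % growth relative to the untreated growth control. Inhibition of more than 80% was taken as growth inhibition.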
In the case of `NCCc1cn(S(=O)(=O)c2c(Cl)nc3sccn23)c2ccccc12`, the growth is reported as 79.9%. In the case of `CC(C)(C)Nc1cc2c(cn1)nc(Nc1cc(Cl)cc(C(F)(F)F)c1)n2C1CCNC1` (stereo not given), the growth is reported as 8.45% (active). For `CCN(CC)c1nc(C)cc(OP(=S)(OC)OC)n1`, the growth was 110%. Work on `COc1ccc(C[C@H]2NC[C@H](O)[C@H]2OC(C)=O)cc1` yielded a growth of 111%. `CC[C@H]1CN2CCc3cc(OC)c(OC)cc3[C@@H]2C[C@@H]1C[C@H]1NCCc2cc(OC)c(OC)cc21` gave a growth of 84.8%. `C[C@@H]1C[C@@H]([C@H](O)CC2CC(=O)NC(=O)C2)C(=O)[C@@H](C)C1` was tested, and the growth was 31.4%. Work on `CC[C@@H]1CCC[C@H](O[C@H]2CC[C@H](N(C)C)[C@@H](C)O2)[C@@H](C)C(=O)C2=C[C@@H]3[C@@H](C=C(C)[C@@H]4C[C@@H](O[C@@H]5O[C@@H](C)[C@H](OC)[C@@H](OC)[C@H]5OC)C[C@@H]34)[C@@H]2CC(=O)O1.CC[C@@H]1CCC[C@H](O[C@H]2CC[C@H](N(C)C)[C@@H](C)O2)[C@@H](C)C(=O)C2=C[C@@H]3[C@@H](C=C[C@@H]4C[C@@H](O[C@@H]5O[C@@H](C)[C@H](OC)[C@@H](OC)[C@H]5OC)C[C@@H]34)[C@@H]2CC(=O)O1` yielded a growth of 133%. With `CCOc1ccc(C(C)(C)COCc2cccc(Oc3ccccc3)c2)cc1` the growth was 97%. `CN1COCN(Cc2cnc(Cl)s2)/C1=N/[N+](=O)[O-]` gave a growth of 87.9%. For `Cc1cc(C2=NOC(c3cc(Cl)cc(Cl)c3)(C(F)(F)F)C2)ccc1C(=O)NCC(=O)NCC(F)(F)F` (stereo not given), the growth was 43.8%. `CCOC(=O)CC(SP(=S)(OC)OC)C(=O)OCC` (stereo not given) was tested, and the growth was 128%. In the case of `O=[N+]([O-])/N=C1\NCCN1Cc1ccc(Cl)nc1`, the growth is reported as 92.8%. `CC[C@@H](C(=O)[C@@H](C)[C@@H](O)[C@H](C)[C@@H]1O[C@@H]([C@@H](CC)C(=O)O)CC[C@@H]1C)[C@H]1O[C@]2(C=C[C@@H](O)[C@]3(CC[C@@](C)([C@H]4CC[C@](O)(CC)[C@H](C)O4)O3)O2)[C@H](C)C[C@@H]1C` gave a growth of 124%. In the case of `CNC(=O)c1cc(C#N)cc(C)c1NC(=O)c1cc(Br)nn1-c1ncccc1Cl`, the growth is reported as 69.7%. For `CC(C)Nc1cc2c(cn1)nc(Nc1cc(Cl)cc(C(F)(F)F)c1)n2C1CCNC1` (stereo not given), the growth was 7.15% (active). Work on `CCc1nn(C)c(C(=O)NCc2ccc(Oc3ccc(C)cc3)cc2)c1Cl` yielded a growth of 66.4%. Work on `COC(=O)N(C(=O)N1CO[C@@]2(C(=O)OC)Cc3cc(Cl)ccc3C2=N1)c1ccc(OC(F)(F)F)cc1` yielded a growth of 46.3%. `COc1ccc(Cc2nccc3cc(OC)c(OC)cc23)cc1OC` was tested, and the growth was 78%. For `Clc1cc(Cl)cc(Nc2nc3cnc(NC4CCCC4)cc3n2C2CCNC2)c1` (stereo not given), the growth was 7.86% (active). Work on `CCOP(=S)(OCC)Oc1nc(Cl)c(Cl)cc1Cl` yielded a growth of 142%.

Same assay, conditions: 100 µM
In the case of `NCCc1cn(S(=O)(=O)c2c(Cl)nc3sccn23)c2ccccc12`, the growth is reported as 2.9% (active). In the case of `CC(C)(C)Nc1cc2c(cn1)nc(Nc1cc(Cl)cc(C(F)(F)F)c1)n2C1CCNC1` (stereo not given), the growth is reported as 7.09% (active). `CCN(CC)c1nc(C)cc(OP(=S)(OC)OC)n1` showed a growth of 99.4%. `COc1ccc(C[C@H]2NC[C@H](O)[C@H]2OC(C)=O)cc1` was tested, and the growth was 3.35% (active). `CC[C@H]1CN2CCc3cc(OC)c(OC)cc3[C@@H]2C[C@@H]1C[C@H]1NCCc2cc(OC)c(OC)cc21` gave a growth of 43.6%. For `C[C@@H]1C[C@@H]([C@H](O)CC2CC(=O)NC(=O)C2)C(=O)[C@@H](C)C1`, the growth was 3.56% (active). `CC[C@@H]1CCC[C@H](O[C@H]2CC[C@H](N(C)C)[C@@H](C)O2)[C@@H](C)C(=O)C2=C[C@@H]3[C@@H](C=C(C)[C@@H]4C[C@@H](O[C@@H]5O[C@@H](C)[C@H](OC)[C@@H](OC)[C@H]5OC)C[C@@H]34)[C@@H]2CC(=O)O1.CC[C@@H]1CCC[C@H](O[C@H]2CC[C@H](N(C)C)[C@@H](C)O2)[C@@H](C)C(=O)C2=C[C@@H]3[C@@H](C=C[C@@H]4C[C@@H](O[C@@H]5O[C@@H](C)[C@H](OC)[C@@H](OC)[C@H]5OC)C[C@@H]34)[C@@H]2CC(=O)O1` showed a growth of 91.5%. Molecule `CCOc1ccc(C(C)(C)COCc2cccc(Oc3ccccc3)c2)cc1` has a growth of 116%. With `CN1COCN(Cc2cnc(Cl)s2)/C1=N/[N+](=O)[O-]` the growth was 126%. In the case of `Cc1cc(C2=NOC(c3cc(Cl)cc(Cl)c3)(C(F)(F)F)C2)ccc1C(=O)NCC(=O)NCC(F)(F)F` (stereo not given), the growth is reported as 9.07% (active). Work on `CCOC(=O)CC(SP(=S)(OC)OC)C(=O)OCC` (stereo not given) yielded a growth of 131%. `O=[N+]([O-])/N=C1\NCCN1Cc1ccc(Cl)nc1` gave a growth of 98.3%. In the case of `CC[C@@H](C(=O)[C@@H](C)[C@@H](O)[C@H](C)[C@@H]1O[C@@H]([C@@H](CC)C(=O)O)CC[C@@H]1C)[C@H]1O[C@]2(C=C[C@@H](O)[C@]3(CC[C@@](C)([C@H]4CC[C@](O)(CC)[C@H](C)O4)O3)O2)[C@H](C)C[C@@H]1C`, the growth is reported as 70.3%. With `CNC(=O)c1cc(C#N)cc(C)c1NC(=O)c1cc(Br)nn1-c1ncccc1Cl` the growth was 55.9%. With `CC(C)Nc1cc2c(cn1)nc(Nc1cc(Cl)cc(C(F)(F)F)c1)n2C1CCNC1` (stereo not given) the growth was 6.36% (active). `CCc1nn(C)c(C(=O)NCc2ccc(Oc3ccc(C)cc3)cc2)c1Cl` showed a growth of 120%. For `COC(=O)N(C(=O)N1CO[C@@]2(C(=O)OC)Cc3cc(Cl)ccc3C2=N1)c1ccc(OC(F)(F)F)cc1`, the growth was 115%. `COc1ccc(Cc2nccc3cc(OC)c(OC)cc23)cc1OC` gave a growth of 83.4%. For `Clc1cc(Cl)cc(Nc2nc3cnc(NC4CCCC4)cc3n2C2CCNC2)c1` (stereo not given), the growth was 6.79% (active). `CCOP(=S)(OCC)Oc1nc(Cl)c(Cl)cc1Cl` was tested, and the growth was 111%.
